# Data from PubChem BioAssay (NCI).
# The panel holds about 83,000 compounds, 20% with a hit somewhere; the sample as a whole holds those more often.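 Interpretation: 100, growth as untreated; towards 0, rising growth inhibition; 0, no net growth; 0 to -100, cell death. Compounds scoring below 10 were considered active.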 Values without a mark were called inactive. Activity calls are given as the source filed them.
# Test system: SK-MEL-2 melanoma
# Assay: NCI-60 one-dose screen, 48 h (100 = growth as untreated, 0 = no growth, -100 = all killed)
# Settings: 10 µM unless noted
# Description: Growth inhibition of the SK-MEL-2 human tumor cell line is measured as a screen for anti-cancer activity. Cells are grown in 96 well plates and exposed to the test compound for 48 hours. Compounds are tested at a single concentration, which is 10^-5 M for most compounds. The reported endpoint is percent growth (GI% or GIPRCNT), where numbers from 0 - 100% represent growth inhibition, and numbers from -100% - 0 represent cell death. For example, a value of 40 represents 60% growth inhibition. A value of 0 means no net growth occurred over the course of the experiment. A value of -40 indicates 40% of cells at the beginning of the experiment died by the end of the experiment. A value of -100 means all cells are dead at the end of the experiment.
# NCI-60 Human Tumor Cell Lines Screen was performed using the standard one-dose NCI protocol, which is described in more detail at https://dtp.cancer.gov/discovery_development/nci-60/default.htm.
# Compounds with GIPRCNT values below 10 were considered active. Activity score was based on GIPRCNT using the following formula: […]
# Score is 0 for GIPRCNT values of 100 or above, 50 for GIPRCNT values of 0, and 100 for GIPRCNT values of -100.
row,Compound,growth
1,N#CCNc1ccc(C(=O)O)cc1,108%
2,COc1ccc(C2=NN(c3ccc(S(N)(=O)=O)cc3)C(c3ccc(Cl)cc3)C2)c(O)c1 (stereo not given),87.9%
3,Nc1c(C(=O)c2ccccc2)sc2nc(-c3cc4ccccc4o3)cc(-c3ccc(Cl)cc3)c12,84.1%
4,CCCCn1c2cc(OCc3cn(-c4ccc(Cl)cc4)nn3)ccc2c2ccnc(C)c21,74.5%
5,O=C(O)C(C(=O)O)c1cccc2ccccc12,95.2%
6,CCCCc1n(Cc2ccc3ccccc3n2)cc[n+]1Cc1ccc2ccccc2c1,-35.7% (active)
7,O=C1C(Cl)=C(Nc2ccc3c(c2NC2=C(Cl)C(=O)c4ccccc4C2=O)C(=O)c2ccccc2C3=O)C(=O)c2ccccc21,40.8%
8,Cc1cccc(C)c1NCc1nnc(-c2ccco2)o1,100%
9,COc1ccc2c(c1)C1(C(=O)N2)C(C#N)=C(c2ccccc2)Nc2c1c(-c1ccccc1)nn2-c1ccccc1 (stereo not given),84.9%
10,CC1(C)[C@@H](O)CC[C@]2(C)[C@H]3CC[C@@H]4[C@H]5[C@H](c6cn(-c7ccccc7)nn6)CC[C@]5(CO)CC[C@@]4(C)[C@]3(C)CC[C@@H]12,92.4%
11,NS(=O)(=O)c1ccc(-n2ncc(NC(=O)Nc3ccc(S(=O)(=O)Nc4nccs4)cc3)c2-c2ccccc2)cc1,93.2%
12,C#CC[C@@H]1C[C@]2(C)[C@H]3CC[C@@H]4[C@H]5[C@H](C(=C)C)CC[C@]5(C(=O)O)CC[C@@]4(C)[C@]3(C)CC[C@H]2C(C)(C)[C@H]1O,80.3%
13,O=S(=O)(O)c1ccc(N=NSc2ccc3ccccc3c2)cc1,92.4%
14,COc1cc2c(Nc3ccc(NC(=O)Nc4ccc(Cl)c(C(F)(F)F)c4)c(Cl)c3)ncnc2cc1OCCCN1CCN(C)CC1,-37.9% (active)
15,COc1ccc(-c2nnc(N3CCN(C(=O)CN4CCN(c5ccc(OC)cc5)CC4)CC3)nc2-c2ccc(OC)cc2)cc1,-63.6% (active)
16,CNCc1cccc2c1OCCOCCOCCN(CCN1CCOCC1)S(=O)(=O)c1ccc(cc1)-c1cnc(N)c(n1)C(=O)N2,60.9%
17,CC(C)(C)CC(C)(C)Cc1ccc(OCCOCC[N+](C)(C)Cc2ccccc2)cc1,28.4%
18,CCOc1ccccc1C(=O)/C=C/c1cc2ccccc2[nH]c1=O,4.96% (active)
19,CCOC(=O)C(=Cc1c(-c2ccccc2)[nH]c2ccccc12)C(=O)OCC,-3.76% (active)
20,c1cc(CNC23CC4CC(CC(C4)C2)C3)cc(C[N+](Cc2cccc(CNC34CC5CC(CC(C5)C3)C4)c2)(Cc2cccc(CNC34CC5CC(CC(C5)C3)C4)c2)Cc2cccc(CNC34CC5CC(CC(C5)C3)C4)c2)c1 (stereo not given),31.8% [42 µM]

row,Compound,growth
1,COc1cc(NC(=O)c2cc(O)c(C/C=C(\C)CCC=C(C)C)c(O)c2)cc2c1O[C@]1(C)CC[C@@H](O)C(C)(C)[C@H]1C2,-5.49% (active)
2,Cc1c(Cl)cccc1NC(=O)c1sc2nc3c(cc2c1N)CCCCCC3,11.8%
3,CC(=O)Oc1ccc(O)cc1,87.2%
4,COc1cc(C)ccc1Oc1nc(Nc2ccc(N3CCOCC3)cc2)ncc1N=Cc1cc(C(F)(F)F)cc(C(F)(F)F)c1,70.2%
5,C=C(C)[C@@H]1CC[C@]2(C(=O)NCCCO)CC[C@]3(C)[C@H](CC[C@@H]4[C@@]5(C)CCCNC(C)(C)[C@@H]5CC[C@]43C)[C@@H]12,94.1%
6,COc1ccc(/C=C/C(=O)c2ccc(NC(=O)CSc3nnc(-c4ccc(OC)c(OC)c4)n3-c3ccccc3)cc2)cc1,74.7%
7,CCOC(=O)c1sc(/N=C2\NC(=O)/C(=C/c3ccc(N4CCN(C)CC4)cc3)S2)nc1C,98%
8,C=C1C(=O)O[C@H]2[C@H]1CC/C(COC(=O)N1CCC[C@H]1C(=O)Nc1ccc(OC)c(C(N)=O)c1O)=C\CC[C@@]1(C)O[C@@H]21,66.5%
9,O=C(Nc1ccc(S(=O)(=O)NC2CCCCCC2)cc1)C(c1ccccc1)S(=O)(=O)c1ccc(F)cc1 (stereo not given),-22.9% (active)
10,CC1(C)Cc2c(Br)c(Br)c(Br)c(OCC(O)CN3CCOCC3)c2O1 (stereo not given),-46.5% (active)
11,Nc1n[nH]c2cccc(C#Cc3cccc(NC(=O)c4cc(N5CCOCC5)cc(C(F)(F)F)c4)c3)c12,0.377% (active)
12,Cc1ccc(C2=N[C@H]3CCC[C@@H]3N(c3ccccc3)C(C(Cl)Cl)=N2)cc1,96.8%
13,CCO/C=N/S(=O)(=O)c1cc2c(cc1Cl)NC=NS2(=O)=O,105%
14,C=C1C(=O)O[C@H]2[C@H]1CC/C(COC(=O)CCC(=O)OC/C1=C/CC[C@@]3(C)O[C@H]3[C@H]3OC(=O)C(=C)[C@@H]3CC1)=C\CC[C@@]1(C)O[C@@H]21,60.8%
15,Nc1c(C(=O)Nc2ccccc2)sc2nc3c(cc12)CN(C(=O)OCc1ccccc1)CC3,31.8%
16,Nc1ccc(C2=NN(C(=O)c3cc(-c4ccc(Cl)cc4)nc4ccccc34)C(c3ccccc3)C2)cc1 (stereo not given),37.1%
17,COc1ccc(-c2[nH]c3ccccc3c2C=C(C#N)C#N)cc1,-14.5% (active)
18,O=C(/C(=C/c1ccc([N+](=O)[O-])cc1)SCc1ccc(F)cc1)c1ccc(Cl)cc1,88.5%
19,NC(=O)C(O)(c1ccccc1)c1ccccc1,105%
20,c1ccc2nc(N3CCOCC3)c(N3CCCCC3)nc2c1,95.2%
